Among the data in PubChem BioAssay (NCI) are growth values, retold here.

SMILES strings stand for the structures. The panel holds about 83,000 compounds, 20% with a hit somewhere; the sample as a whole holds those more often.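 Cells were grown in 96-well plates and exposed to the test compound at a single concentration for 48 hours; results are reported as percent growth, with values below 10 considered active.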 Values without a mark were called inactive. The source made the active and inactive calls.

Holding throughout (test): NCI-60 one-dose screen, 48 h (100 = growth as untreated, 0 = no growth, -100 = all killed)
For assay [1], the system named is HOP-92 NSCLC. To be noted: 10 µM unless noted.
The subject of assay [2] is MALME-3M melanoma. The conditions noted are these: 10 µM unless noted.
Assay [3] has as its system RXF 393 renal. To be noted: 10 µM unless noted.
Assay [4] has as its system M14 melanoma. To be noted: 10 µM unless noted.
Assay [5] relates to U251 CNS. To be noted: 10 µM unless noted.
Assay [6] has as its system EKVX NSCLC. The conditions noted are these: 10 µM unless noted.
Assay [7] has as its system CCRF-CEM leukemia. The conditions noted are these: 10 µM unless noted.
Assay [8] relates to MOLT-4 leukemia. To be noted: 10 µM.
The subject of assay [9] is SR leukemia. To be noted: 10 µM.
In assay [10] the test system is SK-OV-3 ovarian. To be noted: 10 µM unless noted.
Assay [11] relates to BT-549 breast. To be noted: 10 µM.
Assay [12] concerns SW-620 colon. To be noted: 10 µM unless noted.
Assay [13] deals with LOX IMVI melanoma. The conditions noted are these: 10 µM unless noted.
Assay [14] deals with TK-10 renal. To be noted: 10 µM unless noted.
Assay [15] deals with CAKI-1 renal. To be noted: 10 µM unless noted.
Assay [16] deals with RPMI-8226 leukemia. To be noted: 10 µM unless noted.
Assay [17] deals with HCT-116 colon. To be noted: 10 µM unless noted.
In assay [18] the test system is COLO 205 colon. To be noted: 10 µM.
Assay [19] has as its system NCI-H522 lung. The conditions noted are these: 10 µM unless noted.

For `ClCCN(CCCl)c1ccc(/C=C\c2ccnc3ccccc23)cc1`, the growth in assay [1] is 46.6%; in [2], 74.4%; in assay [3], 99%; in assay [4], 85.5%; in assay [5], 76.4%; in assay [6], 81%. Moreover, the growth in [7] was 71%; in assay [8], 69.8%; in [9] it was 48.2%; in [10], 101%; in assay [11] it was 70.5%; in [12] it was 77.2%.

Consider `O=c1cc[nH]c(=O)o1`, for which the growth in assay [1] is 118%; in assay [2], 95.2%; in assay [3], 114%; in assay [4], 103%; in assay [5], 102%; in assay [13] it was 97.9%. In addition, the growth in assay [14] was 84.1%; in assay [15], 102%; in assay [9] it was 94.7%; in assay [16] it was 93.1%; in assay [10], 102%; in assay [11], 102%. Also, the growth was 107% in [12] and 98.1% in assay [17].

On to `Nc1ccc([N+](=O)[O-])c2c1Oc1ccccc1O2`, for which the growth was 84.4% in assay [1]; 99.3% in [18]; 121% in assay [2]; 49.5% in assay [3]; 90.2% in [5]; 103% in assay [13]. Moreover, the growth in assay [6] was 91.9%; in assay [14], 94.4%; in assay [15], 58.3%; in assay [7] it was 91.2%; in assay [8], 79.7%; in assay [16] it was 105%. For the same molecule, the growth in [10] was 88.9%; in assay [11], 87%.

As for `ClCCN(CCCl)c1nc(Cl)c(C2CC(c3ccc(Cl)cc3)=NN2c2cc(Cl)cc(Cl)c2)s1` (configuration not stated), the growth in assay [19] was 80%; in [18], 105%; in assay [2], 107%; in [3], 119%; in assay [4], 95.8%; in [5], 98.6%. In addition, the growth in assay [13] is 106%; in assay [6], 102%; in assay [14], 109%; in assay [15] it was 82.9%; in [7] it was 99.7%; in [8], 95%. The growth in assay [9] is 93.1%; in assay [10] it was 87.1%; in [12], 99.2%; in assay [17] it was 85.8%.

With `CN1CCN(C(=O)COc2ccc(/C=C3\CC4C5CC=C6CC(Cl)CCC6(C)C5CCC4(C)C3=O)cc2)CC1` (configuration not stated), the growth in assay [19] is 61.5%; in assay [18], 60.5%; in [2], 73.8%; in assay [3], 79%; in assay [4] it was -13% (active); in assay [5], 34.1%. Further, the growth was 68.2% in assay [6]; 88.2% in [14]; 70.1% in assay [15]; 49.3% in assay [7]; 0.223% (active) in [9]; 53.5% in assay [16]. In addition, the growth was 85.8% in [10] and 87.3% in [11].

For `O=C(CCl)NCNC(=O)CCl`, the growth in [1] was 99.5%; in assay [2], 114%; in [3] it was 107%; in assay [4] it was 91.5%; in [5], 87.9%; in [14] it was 105%. Besides, the growth in assay [15] is 56.8%; in [8], 90.4%; in [9] it was 80.2%; in [16] it was 83%; in assay [10], 98.8%; in assay [12], 100%.

Regarding `O=C(CC1(O)C(=O)Nc2ccc(F)cc21)c1ccc(C(=O)NCC2CCC3(CC2)OOC2(CCCCC2)OO3)cc1` (configuration not stated), the growth in [1] is -65.3% (active); in [18] it was 33.7%; in [2], -35.8% (active); in assay [3] it was 59.4%; in [5] it was 15.3%; in assay [13], 39.1%. Besides, the growth is -29.9% (active) in [6]; -15.9% (active) in [15]; -32.1% (active) in assay [7]; 22.5% in [8]; -43.2% (active) in assay [9]; 12.7% in [16]. Also, the growth in [10] was 91.1%; in assay [11], 78%; in assay [12], 61.1%; in assay [17], 69.7%.

For the molecule `O=C(O)c1cccc(CCl)c1`, the growth in assay [1] is 84.3%; in assay [18] it was 106%; in assay [2], 110%; in assay [3], 112%; in [4], 95.8%; in assay [5], 96.7%. For the same molecule, the growth in assay [13] was 95.8%; in [14] it was 97.5%; in [15], 106%; in [8] it was 93.2%; in assay [9] it was 89.5%; in [16], 105%. The growth was 99.7% in assay [10], 96.6% in assay [11], 110% in [12] and 96.7% in [17].

On to `CC(=O)N1N=C(c2ccccc2)CC1c1sc(N(CCCl)CCCl)nc1Cl` (configuration not stated), for which the growth in assay [19] was 72.2%; in assay [18], 99.5%; in assay [2] it was 109%; in assay [3] it was 97.5%; in assay [4] it was 101%; in [5] it was 92.6%. The growth in assay [13] was 103%; in assay [6] it was 90.9%; in assay [14] it was 108%; in assay [15] it was 80.2%; in assay [7], 93.5%; in assay [8] it was 86.7%. For the same molecule, the growth in [9] is 86.4%; in assay [10], 89.4%; in [12], 96.8%.

For `O=CC(Br)C(Br)c1ccccc1` (configuration not stated), the growth was 98% in assay [19]; 123% in [18]; 82.6% in assay [2]; 86.8% in assay [3]; 91.8% in [4]; 102% in assay [5]. The growth in [13] was 56.2%; in assay [14] it was 106%; in [15], 92.9%; in assay [7], -1.8% (active); in assay [8], 16.6%; in assay [9] it was 16.1%. The growth in assay [16] was 89%; in assay [10], 109%; in [11] it was 99.7%; in [17] it was 2.83% (active).

Consider `O=S(=O)(c1ccc(Cl)cc1)C(Cl)(Cl)Cl`, for which the growth in assay [19] is 11%; in assay [18], 48%; in assay [2] it was 9.32% (active); in [3], -5.22% (active); in assay [4] it was 8.38% (active); in [5], 52.1%. Besides, the growth was 35.1% in [13]; 40.6% in assay [6]; 50.6% in assay [14]; 25.3% in assay [7]; 16.2% in assay [8]; 15.1% in assay [9]. The growth is 18% in assay [16]; 84.9% in assay [10]; 34.1% in assay [11]; 24.4% in assay [12]; 42.2% in [17].
